About 79,000 compounds went through this panel and 15% of them were active in at least one assay; those are over-represented in the sample as a whole. Active and inactive are the calls of the source. No stated cut-off is given here; in the data, active means growth inhibition above about 70%; inactive means the rest.
Assays:
[1] = NCI Yeast Anticancer Drug Screen. Data for the rad52 strain (AID 147);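 further: 0% = growth of vehicle-treated control cultures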; details: S. cerevisiae rad52 mutant growth inhibition, hits give high values
How it was run: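 DNA repair-defective yeast; compound exposure; growth scored against vehicle controls.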

[2] = NCI Yeast Anticancer Drug Screen. Data for the wt1 strain (AID 149);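 further: 0% = growth of vehicle-treated wt1 cultures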; details: S. cerevisiae wt1 strain (SPY 50644) growth inhibition, hits give high values
How it was run: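 Growth inhibition read against vehicle controls after compound exposure of the wt1 yeast strain.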

[3] = NCI Yeast Anticancer Drug Screen. Data for the rad50EPP+ strain (AID 151);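 further: 0% = growth of vehicle-treated control cultures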; details: S. cerevisiae rad50 mutant strain, hits give high values
How it was run: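 rad50EPP+ yeast treated with test compounds. Readout: growth vs vehicle control.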

[4] = NCI Yeast Anticancer Drug Screen. Data for the rad50 strain (AID 155);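 further: 0% = growth of vehicle-only cultures of the same strain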; details: S. cerevisiae rad50 strain growth inhibition, hits give high values
How it was run: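 Readout: growth inhibition relative to vehicle-treated cultures. Compound exposure was carried out in a genetically defined yeast strain deficient in DNA damage repair.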

[5] = NCI Yeast Anticancer Drug Screen. Data for the mec2-1 strain (AID 157); details: S. cerevisiae mec2-1 strain, hits give high values
How it was run: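 Growth inhibition is read against vehicle-treated controls after compound exposure of the mec2-1 yeast strain, which is defective in DNA damage repair or cell cycle control.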

[6] = NCI Yeast Anticancer Drug Screen. Data for the rad14 strain (AID 159);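 further: 0% = growth of vehicle-treated control cultures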; details: S. cerevisiae rad14 strain growth inhibition, hits give high values
How it was run: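 Growth inhibition vs vehicle controls; genetically altered yeast strain (DNA damage repair defect) treated with test compounds.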

[7] = NCI Yeast Anticancer Drug Screen. Data for the sgs1 mgt1 strain (AID 161);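 further: 0% = growth of cultures given vehicle only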; details: S. cerevisiae sgs1 mgt1 strain, hits give high values
How it was run: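 Growth of a repair-deficient yeast mutant was monitored after compound treatment and expressed as inhibition relative to vehicle-treated cultures.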

[8] = NCI Yeast Anticancer Drug Screen. Data for the cln2 rad14 strain (AID 165);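 further: 0% = growth equal to vehicle treated cultures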; details: S. cerevisiae cln2 rad14 strain, hits give high values
How it was run: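 Growth inhibition, relative to vehicle-treated controls, is the read-out. The test organism is a yeast strain with defined genetic alterations, cln2 rad14.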

[9] = NCI Yeast Anticancer Drug Screen. Data for the bub3 strain (AID 167); details: S. cerevisiae bub3 mutant strain, hits give high values
How it was run: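 Readout: yeast growth inhibition, expressed relative to vehicle-only wells. The test organism is a mutant strain from a panel with lesions in DNA repair or checkpoint genes.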

[10] = NCI Yeast Anticancer Drug Screen. Data for the mlh1 strain (AID 171);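 further: 0% = growth of vehicle-treated control cultures of the same strain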; details: S. cerevisiae mlh1 strain growth inhibition, hits give high values
How it was run: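 Compounds are applied to a genetically altered yeast strain, and its growth is compared with that of vehicle-treated cultures to give percent inhibition.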

[11] = NCI Yeast Anticancer Drug Screen. Data for the sgs1 strain (AID 173);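 further: 0% = growth of vehicle-only control cultures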; details: S. cerevisiae sgs1 mutant, hits give high values
How it was run: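 Compounds applied to genetically altered yeast; growth compared with vehicle-treated cultures to give % inhibition.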

[12] = NCI Yeast Anticancer Drug Screen. Data for the mlh1 rad18 strain (AID 175); details: S. cerevisiae mlh1 rad18 strain growth inhibition, hits give high values
How it was run: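 Cells of a genetically altered yeast strain, deficient in DNA damage repair, were treated with compound. Their growth was then compared with that of vehicle-treated cultures to give inhibition.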

[13] = NCI Yeast Anticancer Drug Screen. Data for the rad18 strain (AID 177); details: S. cerevisiae rad18 mutant growth inhibition, hits give high values
How it was run: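 Compounds are applied to a repair-deficient yeast strain, and growth is compared with that of vehicle-treated cultures to give percent inhibition.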

[14] = at 5.0 µM (retest, dose inferred, filed as 0.5)
[15] = at 50.0 µM (retest, dose inferred, filed as 5.0)

Measured: growth inhibition

COC(=O)C(Cl)(Cl)N=Nc1c(Cl)cc(Cl)c(C)c1Cl
active: [1]; at 3.7 µM 83% | [1]; at 11.0 µM 97% | [1]; at 33.0 µM 98% | [1]; at 100.0 µM 97% | [2]; at 11.0 µM 99% | [2]; at 33.0 µM 99% | [2]; at 100.0 µM 99% | [3]; at 3.7 µM 83% | [3]; at 11.0 µM 99% | [3]; at 33.0 µM 99% | [3]; at 100.0 µM 99% | [4]; at 11.0 µM 96% | [4]; at 33.0 µM 92% | [4]; [15] 99% | [4]; at 50.0 µM 92.5% | [4]; at 100.0 µM 96% | [5]; at 11.0 µM 97% | [5]; at 33.0 µM 98% | [5]; [15] 99% | [5]; at 50.0 µM 91.3% | [5]; at 100.0 µM 98% | [6]; at 11.0 µM 80% | [6]; at 33.0 µM 99% | [6]; at 100.0 µM 98% | [7]; at 50.0 µM 91.9% | [8]; at 50.0 µM 88.2% | [9]; at 11.0 µM 92% | [9]; at 33.0 µM 98% | [9]; at 50.0 µM 93.2% | [9]; at 100.0 µM 98% | [10]; at 11.0 µM 96% | [10]; at 33.0 µM 100% | [10]; at 100.0 µM 100% | [11]; at 3.7 µM 88% | [11]; at 11.0 µM 87% | [11]; at 33.0 µM 99% | [11]; at 100.0 µM 100% | [12]; [15] 99% | [12]; at 50.0 µM 93.2% | [13]; at 3.7 µM 87% | [13]; at 11.0 µM 96% | [13]; at 33.0 µM 98% | [13]; at 100.0 µM 99%
inactive: [1]; at 1.2 µM -14% | [2]; at 1.2 µM -12% | [2]; at 3.7 µM 52% | [3]; at 1.2 µM 12% | [4]; at 1.2 µM -34% | [4]; at 3.7 µM 46% | [4]; [14] 49% | [5]; at 1.2 µM -40% | [5]; at 3.7 µM 68% | [5]; [14] 54% | [6]; at 1.2 µM -51% | [6]; at 3.7 µM 59% | [7]; [14] 14% | [7]; [15] 69% | [8]; [14] 2% | [8]; [15] -66% | [9]; at 1.2 µM -32% | [9]; at 3.7 µM 11% | [9]; [14] 5% | [9]; [15] -28% | [10]; at 1.2 µM -34% | [10]; at 3.7 µM 6% | [11]; at 1.2 µM 10% | [12]; [14] 59% | [13]; at 1.2 µM 28%
